# Compounds without any hit were thinned out: in the full panel of roughly 83,000, 20% have a hit.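 A percent growth of 40 corresponds to 60% growth inhibition; 0 means no net growth; -100 means all cells died. Active threshold: below 10.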 Unmarked numbers belong to inactive results. Activity calls are given as the source filed them.
# How the values were obtained:
# Test in all cases: NCI-60 one-dose screen, 48 h (100 = growth as untreated, 0 = no growth, -100 = all killed)
# Details in all cases: 10 µM unless noted
# DU-145 prostate = system: DU-145 prostate
# K-562 leukemia = system: K-562 leukemia
# MALME-3M melanoma = system: MALME-3M melanoma
# MDA-MB-231 breast = system: MDA-MB-231 breast
# RXF 393 renal = system: RXF 393 renal
# SF-268 CNS = system: SF-268 CNS
# SF-295 CNS = system: SF-295 CNS
# SF-539 CNS = system: SF-539 CNS
# UACC-257 melanoma = system: UACC-257 melanoma
# M14 melanoma = system: M14 melanoma
Structure (SMILES),growth (DU-145 prostate),growth (K-562 leukemia),growth (MALME-3M melanoma),growth (MDA-MB-231 breast),growth (RXF 393 renal),growth (SF-268 CNS),growth (SF-295 CNS),growth (SF-539 CNS),growth (UACC-257 melanoma),growth (M14 melanoma)
Cn1c2ccccc2c2c3c(c4c5cc(Br)ccc5n(C)c4c21)C(=O)N(O)C3=O,-50.7% (active),10.4%,42.4%,-32% (active),-24.8% (active),-0.663% (active),25.9%,-27.7% (active),48.6%,-5.5% (active)
O=C(/C=C/c1cccc(Oc2ccccc2)c1)c1ccc(Nc2nc(Nc3ccc(F)cc3)nc(Nc3ccc(Cl)cc3)n2)cc1,117%,11.5%,90.4%,108%,96.6%,99.9%,104%,116%,109%,106%
CC1=Nc2cnc(Nc3ccc(N4CCCCC4)cc3)nc2Nc2ccccc21,79.8%,34.7%,88.5%,60.4%,68%,91.2%,83.8%,79.9%,93.8%,71.5%
COc1cc(/C=C/C(=O)c2cc(OC)c(OC)c(OC)c2)ccc1Oc1nc2c(c(=O)n(C)c(=O)n2C)n1C,7.64% (active),10.2%,-26.8% (active),9.39% (active),-89.4% (active),11.9%,-10.1% (active),-24.9% (active),40.8%,-28.5% (active)
COc1ccc(-c2cc(C(=O)N3N=C(c4ccc(N)cc4)CC3c3ccc(Cl)cc3)c3ccccc3n2)cc1 (stereo not given),13.9%,7.4% (active),79%,44.2%,21.6%,35%,21.6%,5.56% (active),55.2%,9.68% (active)
CCCC(O)Cn1ncc(C(=O)OCC)c1NC(=O)NCc1cccc(C(F)(F)F)c1 (stereo not given),99.8%,46.9%,92%,95.1%,113%,103%,93.8%,94.3%,101%,58.5%
O=C1Nc2ccccc2/C1=N/N1C(=O)CN(CCCl)C1=O,119%,97.5%,107%,117%,115%,102%,99.6%,105%,96.6%,107%
CN(C)Cc1cc(C(C)(C)C)cc(Br)c1O,109%,106%,122%,113%,93.9%,104%,97.3%,88.6%,119%,101%
CC[C@H](Nc1nc(N)nc(C)c1C#N)c1nc2cccc(CN(C)c3ncc(C(=O)NO)cn3)c2c(=O)n1-c1ccccc1,18.5%,8.69% (active),8.44% (active),-12.6% (active),-61% (active),12.1%,-8.31% (active),8.35% (active),-20.8% (active),9.1% (active)
COc1cc(N2C(=O)[C@H](Cl)C2c2ccc(SC)cc2)cc(OC)c1OC (stereo not given in full),7.66% (active),4.94% (active),78.4%,29.3%,-16.1% (active),28.9%,-7.12% (active),8.03% (active),27.3%,-2.68% (active)
CN(C)c1ccc(/C=C2\C=C(c3nc4ccccc4s3)OC2=O)cc1,104%,83.8%,98.3%,73.9%,110%,98.6%,92%,104%,114%,101%
O=S(O)c1cc(Cl)cc(Cl)c1OCc1ccccc1,109%,106%,99.8%,107%,97.3%,101%,108%,103%,90.8%,101%
CC1(C)CC[C@]23CC[C@]4(C)[C@H](CC[C@@H]5[C@@]6(C)CCNCC(C)(C)[C@@H]6CC[C@]54C)[C@H]2[C@H]1OC3,98.5%,16.9%,104%,96.6%,101%,111%,108%,99.5%,92.5%,92.8%
